The whole screen tested about 2,100 compounds, of which about 650 (31%) were called active. About 16% were inconclusive and are not listed. The call rests on the fitted dose curve; in most records, active means well fitted inhibition curve with a large enough effect; inconclusive means small, poorly fitted or top-dose-only effect; inactive means flat fitted curve, though single readings scatter. This is one part of the list. A call without a number means that no potency is given here.
Potency means the concentration at half of the fitted maximal effect.

This experiment in a line: qHTS for inhibitors of Vif-A3G interactions: Cherry picks. Further: nearly all actives have a fitted effect of over 80% in size. The note with it: HeLa A3G-eYFP + Vif (tagged APOBEC3G with the HIV-1 protein that degrades it), 24 h; Potency: eYFP fluorescence increase; series mostly up to 36.9 µM. Summed up: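 Cherry-picked compounds tested at several concentrations on A3G-eYFP/Vif HeLa cells for 24 hours; loss of Vif-driven degradation read as eYFP fluorescence by cytometric plate imaging, 488 nm excitation, 500-530 nm emission.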
(In general: In qHTS, concentration-response curves come from the screen itself.)
As for `COc1ccc2[nH]c(C(=O)N/N=C/c3ccc(OC)c(O)c3)cc2c1`, the Potency entry was “inactive”.
For `Cc1ccc(C=Nc2ccccc2C(N)=O)s1`, the Potency result is “inactive”.
For `CN1C(=O)/C(=C\c2ccc(N(C)C)cc2)OC1=S` the value was 4.98 µM (active); for `COc1ccc(N=c2oc3ccc(OC)cc3cc2-c2nc3ccccc3[nH]2)cc1`, “inactive”; for `Cc1ccc(NC(=O)Cc2ccc(-n3cccc3)cc2)c(C)c1`, “inactive”.
Then `COc1cc(OC)cc(C(=O)Nc2ccc(N3CCN(C(=O)c4cccs4)CC3)cc2)c1`, with “inactive”; and `CC(C)Cn1c(N)c(C(=O)COC(=O)c2ccc([N+](=O)[O-])o2)c(=O)n(C)c1=O`, with “inactive”.
For `Cc1cccc2cc3c(N)c(C(=O)N4CCc5ccccc54)sc3nc12` the value was 8.2 µM (active); for `CC[N+](C)(C)c1ccc(/C=C/c2ccncc2)cc1`, 20.6 µM (active); for `Cc1cccc(-c2noc(-c3ccc(NCc4ccco4)c([N+](=O)[O-])c3)n2)c1`, 16.4 µM (active).
`COCCOC(=O)c1[nH]c2c(c1C)C(=O)CC(c1ccccc1)C2` (stereo unspecified): the Potency entry is “inactive”.
Consider `COc1ccc(COn2c(=O)c(C)[n+]([O-])c3ccccc32)cc1OC`, for which the Potency result was “inactive”.
In the case of `O=C1CN(C(=O)c2cc(Br)c(Br)s2)c2ccccc2N1`, the Potency entry was “inactive”.
For `Cc1ccc(-c2nc(C=Nc3ccc(O)cc3)c(O)o2)cc1` the value was “inactive”; for `CC(C)(C)n1ncc2c(=O)n(CC(=O)NCc3ccc(F)cc3)cnc21`, “inactive”.
Then `Cc1ccc(C(=O)c2cc([N+](=O)[O-])ccc2N2CCN(C)CC2)cc1`, with “inactive”; and `Cn1c(=O)c2cc(NC(=O)Cc3cccc4ccccc34)ccc2n1-c1ccccc1`, with “inactive”.
For `Cc1ccc(N2C(=O)[C@@H]3[C@H](C2=O)[C@H]2C=C(C(=O)c4ccccc4)C=CN2[C@@H]3C(=O)c2ccc(Cl)cc2)cc1` the value was “inactive”; for `O=C(NCc1ccco1)c1cccc2c1C(=O)c1ccc(N3CCC(Cc4ccccc4)CC3)cc1S2(=O)=O`, 18.4 µM (active); for `Cn1nnnc1SCCNCc1cc(Br)ccc1OCc1ccccc1Cl`, “inactive”.
For the compound `COC(=O)c1cc(NC(=O)c2ccccc2)c(=O)oc1/C=C/Nc1ccc(Oc2ccccc2)cc1`, the Potency was 11.6 µM (active).
As for `CCCN1C=CC(=CC=C(C#N)C#N)C=C1`, the Potency was 15.8 µM (active).
Then `O=C(N/N=C/c1ccc(Cl)cc1)c1cc(-c2cccnc2)nc2ccccc12`, with “inactive”; and `COc1ccc(NC(=O)c2c(C)noc2-c2snnc2C)cc1`, with “inactive”; and `CC1CC(C)(C)Nc2ccc(OC(=O)c3ccco3)cc21` (stereo unspecified), with 20.6 µM (active).
Then `N#C/C(=C\c1cccnc1)c1nc2ccccc2[nH]1`, with “inactive”; and `O=C(COC(=O)C12CC3CC(CC(Cl)(C3)C1)C2)N1CCCCC1`, with “inactive”.
For `CCC[N+](C)(C)c1ccc(/C=C/c2ccncc2)cc1` the value was 18.4 µM (active); for `COc1ccc(-c2cc(NC(C)=O)c3ncc(-c4cc(OC)c(OC)c(OC)c4)n3c2)cn1`, “inactive”.
In the case of `COc1ccc(-c2csc(-c3ccc(O)cc3)n2)cc1`, the Potency result was “inactive”.
Turning to `O=C(NCc1cccc(C(F)(F)F)c1)c1cccc2c1C(=O)c1ccc(N3CCC(Cc4ccccc4)CC3)cc1S2(=O)=O`, the Potency was 18.4 µM (active).
For `Cc1cc(C)n(S(=O)(=O)/C=C/c2ccccc2)n1` the value was “inactive”.
As to `COCCCNC(=S)N/N=C/c1cccc(OC)c1O`, the Potency result is “inactive”.
For `O=C1NC(=Nc2ccc(O)cc2)S/C1=C/c1ccco1` the value was “inactive”; for `Cc1ccnc(N/C=C(\C#N)c2nc(-c3cccc(Br)c3)cs2)c1`, 14 µM (active); for `COc1ccccc1C(=O)N1CCN(c2cccc(Cl)c2)CC1`, “inactive”.
Consider `NC(=O)c1cccc(-c2ccnc3c2CC(C(=O)NCc2ccco2)O3)c1` (stereo unspecified), for which the Potency entry was “inactive”.
For `CC1(C)CC(=O)C(C=Nc2cc(C(=O)c3ccccc3)ccc2N)=C(O)C1` the value was 20.6 µM (active).
Then `O=C(NCc1ccco1)C1Cc2c(-c3cccc(F)c3)ccnc2O1` (stereo unspecified), with “inactive”.
Then `O=c1c2cc3ccccc3n2cnn1Cc1ccccc1F`, with “inactive”.
As to `COc1ccc(N2C(=O)CC(Sc3nc(C)c4c(n3)CCCC4)C2=O)cc1` (stereo unspecified), the Potency entry was “inactive”.
For `Cc1cccc(N=C2NC(=O)/C(=C/c3cccn3C)S2)c1` the value was “inactive”; for `Cn1c(=O)c2c(nc(NC3CCCC3)n2C)n(C)c1=O`, “inactive”; for `O=[N+]([O-])c1ccc(/C=C/C2=NN(c3ccccc3)C(c3ccco3)C2)o1` (stereo unspecified), 3.66 µM (active).
For `CCN(CC)c1ccc(NC(=O)CSc2nc(C3CC3)nc3ccccc23)cc1C` the value was “inactive”.
Then `CN(C)CCCN(C(=O)/C=C/c1cccs1)c1nc2ccc(F)cc2s1`, with “inactive”; and `Cc1cccc(NC(=O)/C=C/c2ccc([N+](=O)[O-])s2)c1`, with 4.11 µM (active).
With `COc1ccc2c(Cl)c(C(=O)N/N=C3\CCCC(=O)C3)sc2c1`, the Potency is 17.7 µM (active).
For `CCc1ccc(NC(=O)/C(C#N)=C/c2cc3ccc(C)cc3nc2N2CCOCC2)cc1` the value was 14.6 µM (active).
Then `Cc1ccc(SC2=C(Sc3ccc(C)cc3)C(=O)c3ccccc3C2=O)cc1`, with 16.4 µM (active); and `COc1ccc(C(=O)N/N=C/c2cc(Br)ccc2O)cc1OC`, with “inactive”.
Then `COc1ccc(NC(=O)C2Cc3c(-c4cccc(C(C)=O)c4)ccnc3O2)cn1` (stereo unspecified), with “inactive”; and `CCc1ccc(CNC(=O)Cc2ccc(NC(=O)C3=C(C)OCCS3)cc2)cc1`, with “inactive”; and `CSc1cccc(NC(=O)c2cc3c(COC(C)=O)cnc(C)c3oc2=O)c1`, with “inactive”.
For `COc1ccc(OC)c(Nc2nc(-c3ccncc3)nc3ccccc23)c1`, the Potency result is “inactive”.
On to `CN1CCc2c(sc(NC(=O)CSc3ccc(F)cc3)c2-c2nc3ccccc3s2)C1`, for which the Potency is 1.64 µM (active).
For `Cc1cccc(N2CCN(Cc3cn(C)nc3-c3ccccc3F)CC2)n1` the value was “inactive”.
Then `Cc1ccc(-c2cc(NC=O)c3ncc(-c4cnn(C)c4)n3c2)cc1`, with “inactive”.
Consider `CCOc1ncccc1C(=O)OCc1ccc(C(=O)OC)cc1`, for which the Potency result is “inactive”.
In the case of `CCOC(=O)CN1C(=O)S/C(=C/c2ccc(N3CCCCC3)o2)C1=O`, the Potency was 5.8 µM (active).
Then `COc1cc(OC)cc(C(=O)N2CC(=O)Nc3ccccc32)c1`, with “inactive”; and `COc1ccc(C(=O)c2sc3nc(-c4ccc(C)cc4)cc(C(F)(F)F)c3c2N)cc1`, with 2.06 µM (active).
Then `Cc1ccc(NC(=O)/C=C/c2ccc([N+](=O)[O-])s2)c(C)c1`, with 5.8 µM (active); and `Cc1ccc(Nc2nc(-c3cccnc3)nc3ccccc23)cc1`, with “inactive”.
As for `CCN(CC)C(=O)Cn1c(C)c(/C=C/c2cc[n+](C)cc2)c2ccccc21`, the Potency is 12.5 µM (active).
For `CCOC(=O)c1cccc(NC(=O)N2CC=C(c3c[nH]c4ccccc34)CC2)c1` the value was “inactive”.

The record behind these values is PubChem BioAssay AID651812 (National Center for Advancing Translational Sciences (NCATS), 2012).
